Compounds without any hit were thinned out: in the full panel of roughly 83,000, 20% have a hit.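 Results are percent growth after 48 hours of single-concentration exposure. 100 means growth as in untreated cells, lower positive values show inhibition; negative values down to -100 show cell death.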 The source made the active and inactive calls. Rule for the calls: active = growth percent below 10; inactive = the rest.
test system: SK-MEL-28 melanoma; experiment: NCI-60 one-dose screen, 48 h (100 = growth as untreated, 0 = no growth, -100 = all killed); conditions: 10 µM unless noted

**Q.** For `C=C(C)[C@@H]1CC[C@]2(CN)CC[C@]3(C)[C@H](CC[C@@H]4[C@@]5(C)CCC(=O)NC(C)(C)[C@@H]5CC[C@]43C)[C@@H]12`, which growth is on record?
**A.** The growth was 89.2% (inactive).

**Q.** With `Nc1c(Cl)cc(N=Nc2ccccc2)cc1Cl` as the molecule, how does the growth read?
**A.** Its growth is 106% (inactive).

**Q.** Which growth does the source give for `CC(=O)O[C@H]1CC[C@]2(C)[C@H]3C(=O)C=C4[C@@H]5C[C@](C)(C(=O)N6CCCNCC6)CC[C@]5(C)CC[C@@]4(C)[C@]3(C)CC[C@H]2C1(C)C` here?
**A.** Its growth is -74.5% (active).

**Q.** For `CCCCCC1CCCCN1C(=O)OCC` (stereo not given), which growth is on record?
**A.** Its growth is 106% (inactive).

**Q.** With `Cn1cc(-c2nc(-c3c[nH]c4ncccc34)cs2)c2cc(Br)ccc21` as the molecule, how does the growth read?
**A.** Its growth is 102% (inactive).

**Q.** `O=C(N/N=C\c1ccccc1O)C1CC1` was tested. Which growth did it give?
**A.** Its growth is 114% (inactive).

**Q.** With `COc1ccc(OCC(CO)N2CCN(c3ccccc3)CC2)cc1` (stereo not given) as the molecule, how does the growth read?
**A.** Its growth is 103% (inactive).

**Q.** Which growth does the source give for `Cn1cc(-c2nc(-c3c[nH]c4ncccc34)cs2)c2ccccc21` here?
**A.** Its growth is 105% (inactive).

**Q.** With `CC1(C)CC[C@]2(C(=O)Nc3ccccn3)CC[C@]3(C)C(=CC[C@@H]4[C@@]5(C)C/C(=C/c6ccncc6)C(=O)C(C)(C)[C@@H]5CC[C@]43C)[C@@H]2C1` as the molecule, how does the growth read?
**A.** The growth was 37.5% (inactive).

**Q.** Which growth does the source give for `C=C(C)[C@@H]1CC[C@]2(C(=O)O)CC[C@]3(C)[C@H](CC[C@@H]4[C@@]5(C)C/C(=C/c6cccc(I)c6)C(=O)C(C)(C)[C@@H]5CC[C@]43C)[C@@H]12` here?
**A.** Its growth is 75.4% (inactive).

**Q.** `Oc1cccc2oc(=S)[nH]c12` was tested. Which growth did it give?
**A.** Its growth is 104% (inactive).

**Q.** For `CC(=O)O[C@H]1CC[C@@]2(C)C(=CC[C@@H]3[C@@H]2CC[C@]2(C)C(=O)N(O)C(=O)C[C@@H]32)C1`, which growth is on record?
**A.** Its growth is 89.6% (inactive).

**Q.** With `COc1ccc2c(c1)c(-c1nc(-c3c[nH]c4ncccc34)cs1)cn2C` as the molecule, how does the growth read?
**A.** Its growth is 87.9% (inactive).

**Q.** Which growth does the source give for `O=C(O)c1cccc2c1Cc1cc([N+](=O)[O-])ccc1-2` here?
**A.** Its growth is 108% (inactive).

**Q.** Which growth does the source give for `CCOc1ccc(NC(=O)c2ccccc2-c2ccccc2C(=O)O)cc1` here?
**A.** Its growth is 109% (inactive).

**Q.** With `O=c1c2sc3ncc(Br)cc3c2ncn1-c1cccc(Cl)c1` as the molecule, how does the growth read?
**A.** The growth was 78% (inactive).

test system: SK-MEL-2 melanoma; experiment: as above; conditions: 10 µM unless noted

**Q.** Which growth does the source give for `Cn1c(/C(C#N)=C/c2ccc3ccccc3c2)cc2ccccc21` here?
**A.** Its growth is 71.7% (inactive).

**Q.** `Cn1cc(-c2nc(-c3c[nH]c4ncccc34)cs2)c2cc(F)ccc21` was tested. Which growth did it give?
**A.** The growth was 28.3% (inactive).

**Q.** For `CC(=O)N1N=C(c2ccc(C)cc2)CC1c1ccc(Oc2ccc(Br)cc2)cc1` (stereo not given), which growth is on record?
**A.** The growth was 106% (inactive).

**Q.** For `NC1=NN=C2N(N)C(=O)c3cnn(-c4ccccc4)c3N2c2nc(-c3ccccc3)cc(-c3ccccc3)c21`, which growth is on record?
**A.** The growth was 104% (inactive).

**Q.** Which growth does the source give for `Fc1ccc2nc(-c3cc(-c4ccc5c(c4)OCO5)n[nH]3)[nH]c2c1` here?
**A.** The growth was 42.7% (inactive).

**Q.** How did the growth turn out when `CN(C)c1ccc(-c2ccc(-c3ccc(C(=N)N)c(F)c3)s2)cc1` was run?
**A.** Its growth is -0.355% (active).

**Q.** Which growth does the source give for `Cc1c(C)c2c(c(C)c1NC(=O)CCCCCCC(=O)O)CCC(C)(CCCC(C)CCCC(C)CCCC(C)C)O2` (stereo not given) here?
**A.** The growth was 43.2% (inactive).

**Q.** `Cc1cc(C)nc(NC(N)=NCCc2ccccc2)n1` was tested. Which growth did it give?
**A.** Its growth is 38.4% (inactive).

**Q.** For `C=C(C)[C@@H]1CC[C@]2(C(=O)O)CC[C@]3(C)[C@H](CC[C@@H]4[C@@]5(C)C/C(=C/c6ccc(OC)cc6)C(=O)C(C)(C)[C@@H]5CC[C@]43C)[C@@H]12`, which growth is on record?
**A.** The growth was 38.1% (inactive).

**Q.** Which growth does the source give for `COc1ccc2[nH]cc(-c3nc(-c4c[nH]c5ncccc45)cs3)c2c1` here?
**A.** The growth was 32.9% (inactive).

**Q.** How did the growth turn out when `CCc1ccc(-c2ccc(Nc3ccccc3)nn2)cc1S(N)(=O)=O` was run?
**A.** The growth was 78.9% (inactive).

**Q.** `Cn1cccc1/C=C1/SC(=S)N(CCc2ccc(O)cc2)C1=O` was tested. Which growth did it give?
**A.** The growth was 64.7% (inactive).

**Q.** With `CN1CCN(CCOc2ccc(-c3cnc4c(-c5ccccc5F)cnn4c3)cc2)CC1` as the molecule, how does the growth read?
**A.** Its growth is 91.9% (inactive).

**Q.** For `O=c1c(CNc2ccc(S(=O)(=O)Nc3ncccn3)cc2)coc2ccccc12`, which growth is on record?
**A.** The growth was 95.9% (inactive).

**Q.** `Cc1ccc(-c2nc([P+](c3ccccc3)(c3ccccc3)c3ccccc3)c(N3CCOCC3)o2)cc1` was tested. Which growth did it give?
**A.** Its growth is -18.7% (active).

**Q.** Which growth does the source give for `O=C1OC(c2ccc(Cl)c(Cl)c2)=C/C1=C/c1cccc([N+](=O)[O-])c1` here?
**A.** Its growth is 102% (inactive).

**Q.** How did the growth turn out when `COc1ccccc1-n1cnc(N)c1C(=O)c1cc(OC)c(OC)c(OC)c1` was run?
**A.** Its growth is 57.1% (inactive).

**Q.** Which growth does the source give for `COc1ccc2c(c1)C/C(=C\c1cc(-c3ccc4c(c3)OCO4)n[nH]1)C2=O` here?
**A.** The growth was 128% (inactive).

**Q.** `CN(C)CCCC1(c2ccc(F)cc2)OCc2cc(-c3ccc(C(F)(F)F)nc3)ccc21` (stereo not given) was tested. Which growth did it give?
**A.** Its growth is 94.2% (inactive).

**Q.** With `O=c1c(CNc2ccc(S(=O)(=O)Nc3nccs3)cc2)coc2ccccc12` as the molecule, how does the growth read?
**A.** Its growth is 98.1% (inactive).

**Q.** Which growth does the source give for `Cc1ccc2c(c1)c(-c1nc(-c3c[nH]c4ncccc34)cs1)cn2C` here?
**A.** The growth was 99.3% (inactive).

**Q.** Which growth does the source give for `CC1(C)C(=O)/C(=C\c2ccco2)C[C@]2(C)[C@H]3CC[C@@H]4[C@@H](C(=O)/C=C/c5ccco5)CC[C@@]4(C)[C@]3(C)CC[C@@H]12` here?
**A.** The growth was -0.219% (active).

**Q.** How did the growth turn out when `Cc1ccc(-c2nc([P+](c3ccccc3)(c3ccccc3)c3ccccc3)c(N3C[C@H]4C[C@H](C3)c3cccc(=O)n3C4)o2)cc1` was run?
**A.** The growth was 87.7% (inactive).

**Q.** Which growth does the source give for `C=C(C)[C@@H]1CC[C@]2(CN)CC[C@]3(C)[C@H](CC[C@@H]4[C@@]5(C)CCC(=O)NC(C)(C)[C@@H]5CC[C@]43C)[C@@H]12` here?
**A.** Its growth is 98.8% (inactive).

**Q.** For `Nc1c(Cl)cc(N=Nc2ccccc2)cc1Cl`, which growth is on record?
**A.** Its growth is 61.3% (inactive).

**Q.** `CC(=O)O[C@H]1CC[C@]2(C)[C@H]3C(=O)C=C4[C@@H]5C[C@](C)(C(=O)N6CCCNCC6)CC[C@]5(C)CC[C@@]4(C)[C@]3(C)CC[C@H]2C1(C)C` was tested. Which growth did it give?
**A.** Its growth is 96.2% (inactive).

**Q.** For `CCCCCC1CCCCN1C(=O)OCC` (stereo not given), which growth is on record?
**A.** Its growth is 94.9% (inactive).

**Q.** For `Cn1cc(-c2nc(-c3c[nH]c4ncccc34)cs2)c2cc(Br)ccc21`, which growth is on record?
**A.** The growth was 77.6% (inactive).

**Q.** Which growth does the source give for `O=C(N/N=C\c1ccccc1O)C1CC1` here?
**A.** The growth was 103% (inactive).

**Q.** With `COc1ccc(OCC(CO)N2CCN(c3ccccc3)CC2)cc1` (stereo not given) as the molecule, how does the growth read?
**A.** The growth was 106% (inactive).

**Q.** With `Cn1cc(-c2nc(-c3c[nH]c4ncccc34)cs2)c2ccccc21` as the molecule, how does the growth read?
**A.** The growth was 87% (inactive).

**Q.** How did the growth turn out when `CC1(C)CC[C@]2(C(=O)Nc3ccccn3)CC[C@]3(C)C(=CC[C@@H]4[C@@]5(C)C/C(=C/c6ccncc6)C(=O)C(C)(C)[C@@H]5CC[C@]43C)[C@@H]2C1` was run?
**A.** Its growth is 63.3% (inactive).

**Q.** `C=C(C)[C@@H]1CC[C@]2(C(=O)O)CC[C@]3(C)[C@H](CC[C@@H]4[C@@]5(C)C/C(=C/c6cccc(I)c6)C(=O)C(C)(C)[C@@H]5CC[C@]43C)[C@@H]12` was tested. Which growth did it give?
**A.** The growth was 11.2% (inactive).

**Q.** `Oc1cccc2oc(=S)[nH]c12` was tested. Which growth did it give?
**A.** The growth was 109% (inactive).

**Q.** How did the growth turn out when `CC(=O)O[C@H]1CC[C@@]2(C)C(=CC[C@@H]3[C@@H]2CC[C@]2(C)C(=O)N(O)C(=O)C[C@@H]32)C1` was run?
**A.** The growth was 80.4% (inactive).

**Q.** `COc1ccc2c(c1)c(-c1nc(-c3c[nH]c4ncccc34)cs1)cn2C` was tested. Which growth did it give?
**A.** The growth was 60.9% (inactive).

**Q.** Which growth does the source give for `O=C(O)c1cccc2c1Cc1cc([N+](=O)[O-])ccc1-2` here?
**A.** Its growth is 102% (inactive).

**Q.** For `CCOc1ccc(NC(=O)c2ccccc2-c2ccccc2C(=O)O)cc1`, which growth is on record?
**A.** The growth was 101% (inactive).

**Q.** With `O=c1c2sc3ncc(Br)cc3c2ncn1-c1cccc(Cl)c1` as the molecule, how does the growth read?
**A.** Its growth is 96.3% (inactive).

— PubChem BioAssay (NCI)
